Assay results published in PubChem BioAssay (NCATS).
Inconclusive results are not listed. The source made the active and inactive calls. Calls come from the whole dose curve; as a rule, active = well fitted curve in the direction sought with a large enough effect; inconclusive = small, poorly fitted or top-dose-only effect, or another doubt; inactive = no such curve, though single readings can be large; an effect the other way counts as inactive or inconclusive.

Assays:
[1] = qHTS of pediatric cancer cell lines to identify multiple opportunities for drug repurposing: Confirmatory screen for DAOY cells (AID 1347114); details: DAOY medulloblastoma cells viability, cytotoxicity qHTS; note: nearly all actives have a fitted effect of over 65% in size
Outline: (§1)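 Viability measured as metabolically active cells via CellTiter-Glo luminescence following 48 hours of compound exposure, 11-point dilutions in confirmatory testing. 500-1,000 cells/well plated 5 hours before dosing; controls were DMSO and 2.3 µM bortezomib.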

[2] = qHTS of pediatric cancer cell lines to identify multiple opportunities for drug repurposing: Confirmatory screen for NB-EBc1 cells (AID 1347115); details: NB-EBc1 neuroblastoma cells, viability (cytotoxicity);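 note: cells exposed to compound for 48 h before the viability read; nearly all actives have a fitted effect of over 45% in size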
Outline: (§2)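 Viability after 48 h compound treatment at 37C, 500-1,000 cells/well, read as ATP luminescence with CellTiter-Glo. Primary screens used 11-point (MIPE, 0.78 nM-46 µM) or 8-point (NPC, 0.59 nM-46 µM) final concentrations; follow-up screens used 11-point dilutions.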

[3] = qHTS of pediatric cancer cell lines to identify multiple opportunities for drug repurposing: Confirmatory screen for SJ-GBM2 cells (AID 1347116); details: SJ-GBM2 glioblastoma cells, viability; note: nearly all actives have a fitted effect of over 60% in size
Outline: as §1

[4] = qHTS of pediatric cancer cell lines to identify multiple opportunities for drug repurposing: Confirmatory screen for BT-37 cells (AID 1347117); details: BT-37 pediatric cancer cells, viability; note: nearly all actives have a fitted effect of over 55% in size
Outline: as §2

[5] = qHTS of pediatric cancer cell lines to identify multiple opportunities for drug repurposing: Confirmatory screen for TC32 cells (AID 1347118); details: TC32 Ewing sarcoma cells viability qHTS;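 note: cells exposed to compound for 48 h before the read; nearly all actives have a fitted effect of over 65% in size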
Outline: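 Luminescent CellTiter-Glo read-out of metabolically active TC32 cells after 48 h compound exposure. Primary: MIPE 11-point, 0.78 nM–46 µM; NPC 8-point, 0.59 nM–46 µM. Confirmatory: 11-point dilutions.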

[6] = qHTS of pediatric cancer cell lines to identify multiple opportunities for drug repurposing: Confirmatory screen for MG 63 (6-TG R) cells (AID 1347119); details: MG-63 (6-TG resistant) osteosarcoma viability; note: nearly all actives have a fitted effect of over 55% in size
Outline: as §2

[7] = qHTS of pediatric cancer cell lines to identify multiple opportunities for drug repurposing: Confirmatory screen for control Hh wild type fibroblast cells (AID 1347121); details: viability qHTS; note: nearly all actives have a fitted effect of over 70% in size
Outline: as §2

[8] = qHTS of pediatric cancer cell lines to identify multiple opportunities for drug repurposing: Confirmatory screen for U-2 OS cells (AID 1347122); details: U-2 OS osteosarcoma cell viability; note: nearly all actives have a fitted effect of over 65% in size
From the text: Drug repurposing or repositioning has been offered as a strategy for drug development in oncology programs. This approach has special potential for childhood cancers and other rare or orphan diseases, where the expected return on new drug development has been a disincentive to pharmaceuticals.
In this project we exploit the poly-pharmacology of drugs to discover new indications via phenotypic screening of a panel of 19 well-characterized cell lines derived from solid tumors seen in children and adolescents. The goal is to identify approved drugs with previously unrecognized anticancer properties that has the potential to reveal new mechanisms and biological processes involved in carcinogenesis or drug resistance. We employed a titration-based paradigm (quantitative high-throughput screening or qHTS), where all compounds were tested at multiple concentrations for their effect on cell viability. […] We screened the NIH Chemical Genomics Center (NCGC) Pharmaceutical Collection (NPC) and Mechanism Interrogation Plate (MIPE) small molecule collections of approved and investigational compounds against these cell lines; and measured metabolically active cells after 48 hours of compound treatment as a proxy for cell viability. […]
[1] Shen, M et al. Quantitative high-throughput phenotypic screening of pediatric cancer cell lines identifies multiple opportunities for drug repurposing. […]

[9] = qHTS of pediatric cancer cell lines to identify multiple opportunities for drug repurposing: Confirmatory screen for Rh41 cells (AID 1347123); details: Rh41 rhabdomyosarcoma cells, viability/cytotoxicity qHTS; note: nearly all actives have a fitted effect of over 60% in size
Outline: as §2

[10] = qHTS of pediatric cancer cell lines to identify multiple opportunities for drug repurposing: Confirmatory screen for RD cells (AID 1347124); details: RD rhabdomyosarcoma cell viability;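 note: cells exposed to compound for 48 h before viability readout; nearly all actives have a fitted effect of over 65% in size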
Outline: as §2

Measured: Potency
Potency is the fitted concentration of half-maximal effect.

C[CH2][Hg][S]c1ccccc1C(=O)O
active: [1] 3.29 µM | [2] 7.37 µM | [3] 7.37 µM | [4] 8.27 µM | [5] 2.93 µM | [6] 5.22 µM | [7] 16.5 µM | [8] 8.27 µM | [9] 1.17 µM | [10] 7.37 µM
